Records with an inconclusive call do not appear. Entries that show only a call come without a potency. A number with no mark means an inactive call. The source made the active and inactive calls. Calls follow the shape of the dose curve; as a rule, active = well fitted cell-killing curve with a large enough effect in the repeat runs; inconclusive = weak or mixed curves, or effect the other way; inactive = flat fitted curve, though single readings scatter.
How the values were obtained:
[1] = cAMP Responsive Elements (CRE) small molecule antagonists, cell-based qHTS assay: qHTS cell viability counter screen (AID 2060913); also: nearly all actives have a fitted effect of over 40% in size
Outline: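 Cytotoxicity counter screen multiplexed with the CRE-bla antagonist read: HEK293T cells in DMEM with dialyzed FBS and 25 mM HEPES were treated 3 hrs under 0.25 uM final NKH477, then viability measured by CellTiter-Glo luminescence.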

[2] = cAMP Responsive Elements (CRE) small molecule agonists, cell-based qHTS assay: qHTS cell viability counter screen (AID 2060914); also: nearly all actives have a fitted effect of over 50% in size
Outline: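 Luminescence read-out (CellTiter-Glo, 30 min RT) of ATP-based viability in CRE-bla HEK 293T cells, run in the same wells as the β-lactamase reporter assay after 3 h compound treatment at 37 °C.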
Potency is read from the fitted curve at half-maximal effect.

Row | SMILES | Potency [1] | Potency [2] | viability change, negative = cytotoxic [1] | activity change, negative = cytotoxicity [2]
1 | COc1cnc(NS(=O)(=O)c2ccc(N)cc2)nc1 | inactive | inactive | – | –
2 | F[Si-2](F)(F)(F)(F)F | inactive | inactive | – | –
3 | COc1ccc(CN(CCN(C)C)c2ncccn2)cc1 | inactive | inactive | – | –
4 | CCCCCCCCOc1ccc(C(=O)c2ccccc2)c(O)c1 | inactive | inactive | – | –
5 | [Cl][Bi]([Cl])([c]1ccccc1)([c]1ccccc1)[c]1ccccc1 | 30.5 µM (active) | 43 µM (active) | – | –
6 | Nc1ccc(C(=O)OCCCOC(=O)c2ccc(N)cc2)cc1 | inactive | inactive | – | –
7 | COc1ccc(CCN(C)CCCC(C#N)(c2ccc(OC)c(OC)c2)C(C)C)cc1OC (configuration not stated) | inactive | inactive | – | –
8 | Cc1cc(C)c(N)c(Cl)c1 | inactive | inactive | – | –
9 | CN1Cc2cc(C(=O)N3CCC(C4CCNCC4)CC3)ccc2N[C@@H](CC(=O)O)C1=O | inactive | inactive | – | –
10 | COc1cc(C)ccc1C(C)C | inactive | inactive | – | –
11 | CC(=O)c1ccc2ccc3ccccc3c2c1 | inactive | inactive | – | –
12 | N#CSCC(=O)O | inactive | inactive | – | –
13 | C/C=C/C(=O)O | inactive | inactive | – | –
14 | Oc1cn2c(n1)Nc1ccc(Cl)c(Cl)c1C2 | – | – | 7.34% [at 18.9 µM] | -5.61% [at 18.9 µM]
15 | Oc1ccc(-c2ccc(O)cc2)cc1 | inactive | inactive | – | –
16 | CCOC(=O)c1ccc(OCCN2C[C@H](O)[C@@H](O)[C@H](O)[C@H]2CO)cc1 | inactive | inactive | – | –
17 | O=C1OC[C@H](Cc2cccc(O)c2)[C@H]1Cc1cccc(O)c1 | inactive | inactive | – | –
18 | CC(=O)SC[C@@H](Cc1ccccc1)C(=O)NCC(=O)OCc1ccccc1 | inactive | inactive | – | –
19 | COC(=O)c1ccc(C)cc1C1=NC(C)(C(C)C)C(=O)N1 (configuration not stated) | inactive | inactive | – | –

Row | SMILES | Potency [1] | Potency [2] | viability change, negative = cytotoxic [1] | activity change, negative = cytotoxicity [2]
20 | CCC(=O)c1cccc(Cl)c1 | inactive | inactive | – | –
21 | O=C1CCCC(=O)O1 | inactive | inactive | – | –
22 | O=C1C(c2[nH]c3ccc(S(=O)(=O)O)cc3c2O)=Nc2ccc(S(=O)(=O)O)cc21 | inactive | inactive | – | –
23 | C/C=C1/CC2C=CC1C2 (configuration not stated) | inactive | inactive | – | –
24 | CCO[Si](C)(OCC)OCC | inactive | inactive | – | –
25 | CC(=O)CCC1=C(C)CCCC1(C)C | inactive | inactive | – | –
26 | CC(=O)O[C@H]1C[C@@H]2CC[C@@]1(C)C2(C)C | inactive | inactive | – | –
27 | CCCCCCCC/C=C/CCCOC(C)=O | inactive | inactive | – | –
28 | CNC[C@H](O)c1cccc(O)c1 | inactive | inactive | – | –
29 | CC1(C)CC(N)CC(C)(CN)C1 (configuration not stated) | inactive | inactive | – | –
30 | Cc1cc(C)c(NC(=O)CN(CC(=O)O)CC(=O)O)c(C)c1Br | inactive | inactive | – | –
31 | CC(=O)c1ccc2ccccc2c1 | inactive | inactive | – | –
32 | O=C(O)Cc1ccc(-c2ccccc2)cc1 | inactive | inactive | – | –
33 | COC(=O)Nc1nc2ccc(C(=O)c3cccs3)cc2[nH]1 | inactive | inactive | – | –
34 | N[C@@H](CCC(=O)O)C(=O)O | inactive | inactive | – | –
35 | CCCCCCCCCCC[C@@H](C[C@@H]1OC(=O)[C@H]1CCCCCC)OC(=O)[C@H](CC(C)C)NC=O | inactive | inactive | – | –
36 | C/C=C(\C)C#N | inactive | inactive | – | –
37 | CCOC(=O)C(C)(C)Oc1ccc(Cl)cc1 | inactive | inactive | – | –
38 | CCSC(=O)N(CC)CC | inactive | inactive | – | –

Row | SMILES | Potency [1] | Potency [2] | viability change, negative = cytotoxic [1] | activity change, negative = cytotoxicity [2]
39 | CCC/C=C(\C=O)CC | inactive | inactive | – | –
40 | Cc1ccc2cccnc2c1 | inactive | inactive | – | –
41 | O=C(O)CCSCCC(=O)O | inactive | inactive | – | –
42 | CCCCCCCCCCCCSCCOCCO | inactive | inactive | – | –
43 | CCCCNC(=O)NS(=O)(=O)c1ccc(C)cc1 | inactive | inactive | – | –
44 | Cc1noc(NS(=O)(=O)c2ccc(N)cc2)c1C | inactive | inactive | – | –
45 | O=C(O)CN(CCOCCOCCN(CC(=O)O)CC(=O)O)CC(=O)O | – | – | -0.164% [at 0.349 µM] | -3.94% [at 0.349 µM]
46 | CCCCN1CCCC[C@H]1C(=O)Nc1c(C)cccc1C | inactive | inactive | – | –
47 | CCC(C)C(=O)OC (configuration not stated) | inactive | inactive | – | –
48 | Nc1ccccc1S(=O)(=O)c1ccccc1 | inactive | inactive | – | –
49 | NCC1CCCC(CN)C1 (configuration not stated) | inactive | inactive | – | –
50 | CCC(C)(C)C1CCC(OC)CC1 (configuration not stated) | inactive | inactive | – | –
51 | CCN[C@@H]1C[C@H](N)[C@@H](OC2OC(CN)=CCC2N)[C@H](O)[C@H]1O[C@H]1OC[C@](C)(O)[C@H](NC)[C@H]1O (some centres not stated) | – | – | 1.22% [at 0.349 µM] | 3.46% [at 0.349 µM]
52 | CCCC(C)C | inactive | inactive | – | –
53 | O=NN(CCCl)C(=O)NCCCl | inactive | inactive | – | –
54 | CC(C)(c1ccc(Oc2ccc(N)cc2)cc1)c1ccc(Oc2ccc(N)cc2)cc1 | inactive | inactive | – | –
55 | Cc1oc2c(NC(=O)c3c(Cl)cccc3Cl)cccc2c1C(C)(C)O | inactive | inactive | – | –
56 | CC(=O)OC1CCCCC1C(C)(C)C (configuration not stated) | inactive | inactive | – | –

Reference: PubChem BioAssay (Tox21)
